Data: the supplement of paper PMC12632987
Whole data set: some 1,800 sequences, median “median log2 fold change of GCK-ALFA target abundance (FLAG IP / Myc IP barcode read proportion)” near 0.14, cut for the lowest 2% near -0.84. Many of the other results were omitted from the sample, so the lowest values are more common in it than they were.

T1: TRAF2, Q12933
T1 chain: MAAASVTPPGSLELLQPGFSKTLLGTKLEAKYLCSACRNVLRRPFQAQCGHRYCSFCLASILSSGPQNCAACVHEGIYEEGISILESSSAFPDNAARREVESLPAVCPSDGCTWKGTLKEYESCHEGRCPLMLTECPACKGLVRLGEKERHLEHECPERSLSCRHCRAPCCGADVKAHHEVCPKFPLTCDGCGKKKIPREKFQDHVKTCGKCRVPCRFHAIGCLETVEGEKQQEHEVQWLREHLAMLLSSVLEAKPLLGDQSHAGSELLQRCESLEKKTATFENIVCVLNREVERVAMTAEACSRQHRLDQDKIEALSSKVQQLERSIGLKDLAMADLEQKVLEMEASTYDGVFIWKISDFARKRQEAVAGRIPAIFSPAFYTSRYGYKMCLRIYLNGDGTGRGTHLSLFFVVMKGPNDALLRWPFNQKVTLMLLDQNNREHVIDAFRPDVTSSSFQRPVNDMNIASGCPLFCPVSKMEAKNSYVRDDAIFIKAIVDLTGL

B1: traf2_out_20_38_2040 (protein)
chain: EEEKEEEERLLEIAKKATEVADKTEAWVEEKLAAGVSPEEIIAETKKLITEKLAAIGKEEEAKELIERLDTLAAAGEVRRGVVLVMARAAAIVYQKEQEE
B2: traf2_out_20_3_2223 (protein)
chain: EELKREIEEELRKIEELLEKAKPLLPEEDYKKLKELLEKAREALETDLTDALVYLSELRRLALELAQEARAAGNEELAKLLEEMAERANRAAGLVLKAIE
B3: traf2_out_14_166_1275 (protein)
chain: MSPEEIERIRKIVDELEPLTDAAVARLEAILAANADKLTPEQLARVRALLDLARRNIGSSAINAIREIAAIFAAAGLAEAAAAARALADELEAKLKELNK
B4: traf2_out_18_167_1835 (protein)
chain: EEEKEKKRNELLDEMIDISEHYRAAIEYLELLAKDPKEAEAKKEEYMKKIDKDPELVAKIKEVLALPDEERKKAAKALADEVYDERQKKMQELWDKREAV
B5: traf2_out_20_38_2012 (protein)
chain: SEEEKEKEKEEKLIEHANEAYDRAEAWVAALQAAGKSVAEIAAEAKKRIRELLTAHGLEEEAEELIEDVDRVLDSPDAERLIVQILARAETLVFQKELQK
B6: traf2_out_13_95_1095 (protein)
chain: SAEVAAKINAIADKMLDEVLKILEELLKKMEKAGKLVEEVKEALDLAEKRSINEAIHLLKELAKKYPEFKEEFEEAIKKIEEIKREAGREVAKILKEEEE
B7: traf2_out_15_48_1341 (protein)
chain: SVEELRAVASEIADEIDAAKDAVAAELEALRPSAAPEQRAPLAEAIDAARHGRGQNTVLALLDRLEPLLAPEQAARVAALRDRLRAVVRAASARMAEVLK
B8: traf2_out_18_3_1931 (protein)
chain: SEEERKEVSDKIDEIVDDARARAERELERAREELPEKREEIDRLRAALEAGAAPFGILDALAELYEEAGKEEEAKEIEEYLSEKRKEMQELVDEYEKLIK
B9: traf2_out_11_169_847 (protein)
chain: EQEEKNRQIIDKALELEDKAKEELKKHALALAREAGLDVAEVEAIFEKHKGKSLSAIAAALIRWFREQGKEEAAAAVEAKYEELKEEINKKMTEFLKELE
B10: traf2_out_11_169_812 (protein)
chain: EEKEKNRKINDFALELNDEAKKELLKHAKALAKKAGLDVAEVEAIFEKHKNSSLSAVAAALIAYFKSKGKEEEAAAVLAKYEELKEEINKKVTEKIKELE
B11: traf2_out_17_178_1659 (protein)
chain: NKEEARAEISAATDELIDLTEATADRLLAILEADGTASPEELAALREARRLGSATTTRALMEAAVPRSPRSAEVAALLDDFTKRSGELAKKIAEAYKKYE
B12: traf2_out_8_174_2574 (protein)
chain: SERERLRIVSEVLTEFADILDEAEERLEALKDLPLEELRKESQKILDEALKRIDEIEERRVKEVDEETAELIRRAARSAKQQLRNMVEGTIKRKELREKA
B13: traf2_out_11_169_824 (protein)
chain: AEAERNRKINDKALELNDKAKEKLKEFALELAKKAGLDVEEVKAIFEKHKGASLSAIAAALIEYFRSKGKEEEAEAVLKKYEELKDEINKEMAKFLKELE
B14: traf2_out_12_165_941 (protein)
chain: SMRERTEEIVRRAEEEIRRIADAAIAEIRANPDLTPEEVAALRERAVDEMVEVRQRALNELYKAGASIDELAEASERLRRVFDEARARLDAAAAEHLAAR
B15: traf2_out_11_169_848 (protein)
chain: EEEEKNRKIIDKALELNDKAKEELRAHALALAKKAGLDTAAVEAIFEANKGKSLSAVAAALIAWFKAQGKDAEAAAVEAKYEELKEKINKEMTKFLKELE
B16: traf2_out_6_169_2491 (protein)
chain: SMAEELKKEAERHLKTAKELYEIAKTIYNQAINNKNYENIDDYIEALETIKNAYKHHYDKAIEYYKKLGNEEEAEKLEKEKEKKLKEIDEMIKKLKELKK
B17: traf2_out_14_17_1291 (protein)
chain: DIIEKLEEILKTAKELAKKYPELKLELTQLERKAESALVLAEMYEEDPSYKPELIQGLKNLIKLAKEVAEKLKPISAEAVKKLEEMEETAKEILKEVEAE
B18: traf2_out_20_3_2179 (protein)
chain: EELEEELEEELEEALELIKEAAKLADEETAKKLEELAERLKESRELSYEDRLVELSEIRRELLELAEAAKAAGKEELAAVLEEAAEELNEAMNLVYEIIE
B19: traf2_out_20_38_2003 (protein)
chain: SEEEEEERKLEEIIEVANEAYDEATERIAAMVAAGKTVEEIAAEVRAEVTRLLDAAGLEEERDELLADIDRALASPNALRLFARILARARALVKQKELNK
B20: traf2_out_20_38_2002 (protein)
chain: SMEEEEEERLKEIIDVANEAYDEATERIEALRAAGKSVEEIAAIVRAEVAELLDAAGLEEERDELLADIDRALSSPDALRLFARILARARALVKQKELNE
B21: traf2_out_13_95_1094 (protein)
chain: SKEVAEKIMEIADKMLDESLEVLKKLLEEMKKKGKLEEEIKEVLELAENQSINEAIHKLKELAKKYPEVKELLEKAIEELEEIRRKAGKEVAKILKEEKE
B22: traf2_out_8_174_2572 (protein)
chain: DEEKRLKVVADFSTEMADILDEFEEELKKASDLPLEELKKKAEELKKEALEKIDKLKKEWEAKVDEETAKLVQRAANSAKQQIENMAKGAILRKELEDAA
B23: traf2_out_16_177_1462 (protein)
chain: ELDKIMDRIVVLSKIKRAAEYAIENKKEEAEKYLKEAEKEAEEAGDEEGLKKIKELKELMEKNTEEAKKKLKELAKEAQKEAGKLVDEAEALLKARAAAE
B24: traf2_out_20_38_2031 (protein)
chain: SEEEEEKKRLEEAIKVANDAYDRYTERFAALRAAGRTVEEMAAETRAEVRELLTAAGLEEEAEELIADIDLALGSPEAERLLVRILARAEALVWQKKKNE
B25: traf2_out_11_169_830 (protein)
chain: EEAEKNRKINDFALELEEKAKEEFKKFVLELAKEEGLDVEEIKKIFEENKNKSLSAIAAAVIEYFKSKGKEEAAEKVLKKYEELKEKINKEATEKIKELE
B26: traf2_out_6_156_2413 (protein)
chain: MVEKIFEETLKKVEELIKKLSKASEEKKISYISKIAGTVYKALQQLREAGASLEEIKEFSERLKKEIEKLLKEAGLDEKTRNLVLSSVNAVFTVAIEEAK
B27: traf2_out_18_167_1822 (protein)
chain: SAETEAEIERLTDELVRVSEIRRLALLALEALRTDPAAADAARDALIAALNEVPEFRPDAAALRAAPRAELPALLERIAERAQRRAQELYERREELKKKQ
B28: traf2_out_3_89_2308 (protein)
chain: MEERKKTIEEMEKQMEAYVKGFEKSAKFVAKQMLADGMSLDTLRGVLEAAKSALLEVLRETAKERGLSEEEIEKLLKKAEEELNKVVDEVVADAAAKRAA
B29: traf2_out_6_156_2410 (protein)
chain: MVDAIFKEALEKIEKEIKKLSEASEEKKIKYISNIAGTVYRALQQLRDAGASLAEIEAFAKKLKAEIEKKLKEAGLPEDTINLVLSSINAVFDVAIADAK

Target: T1, TRAF2, Q12933
Experiment: median log2 fold change of GCK-ALFA target abundance (FLAG IP / Myc IP barcode read proportion) (log2 ratio); each designed protein is fused to an ALFA-tag nanobody in HEK293 cells to bring the named protein to FLAG-tagged glucokinase (GCK); Myc marks an untargeted standard; higher = target protein stabilised (more abundant)
Conditions: target protein: 3xFLAG-MCP-GCK-ALFA reporter; HEK293 landing pad (RPLP)
Summary of the method: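 Sequencing of reverse-transcribed, amplified circular RNA barcodes from anti-FLAG and anti-Myc immunoprecipitates provided the readout for an ALFA-nanobody-fused binder library recombined into HEK293 landing-pad cells. Those cells were induced with 2 μg mL^−1 doxycycline, transfected with a plasmid expressing a FLAG-tagged target and a Myc-tagged standard, and lysed after 48 h. Target abundance is the per-binder median log2 ratio of FLAG to Myc barcode read proportions. Only barcodes at a proportion of ≥10^−7 in both replicates and binders with ≥3 barcodes per replicate were kept, with a 10^−6 pseudocount added before the two replicates were pooled.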

| Binder | median log2 fold change |
| --- | --- |
| B1 | 0.281 |
| B2 | 0.163 |
| B3 | 0.268 |
| B4 | 0.297 |
| B5 | 0.283 |
| B6 | -0.132 |
| B7 | 0.194 |
| B8 | 0.304 |
| B9 | -0.218 |
| B10 | 0.302 |
| B11 | 0.0548 |
| B12 | -0.187 |
| B13 | 0.0712 |
| B14 | -0.0195 |
| B15 | -0.138 |
| B16 | -0.373 |
| B17 | 0.128 |
| B18 | -0.145 |
| B19 | -0.767 |
| B20 | -1.43 |
| B21 | -0.0821 |
| B22 | 0.209 |
| B23 | -0.0546 |
| B24 | -0.852 |
| B25 | 0.00164 |
| B26 | 0.231 |
| B27 | 0.336 |
| B28 | -0.103 |
| B29 | 0.298 |
